Assay results reported in PubChem BioAssay (Tox21).
Calls of active or inactive are those of the source. Entries that show only a call come without a potency. Calls come from the whole dose curve.

biological target: Acetylcholinesterase (Homo sapiens) (UniProt P22303); assay: Acetylcholinesterase (AChE) small molecule antagonists: enzyme-based qHTS assay with human liver microsomes (AID 1347399); settings: Potency: qHTS inhibition; outcome: qHTS inhibition; series mostly up to 115 µM; note: nearly all actives have a fitted effect of over 60% in size
Sequence (P22303 whole entry, looked up): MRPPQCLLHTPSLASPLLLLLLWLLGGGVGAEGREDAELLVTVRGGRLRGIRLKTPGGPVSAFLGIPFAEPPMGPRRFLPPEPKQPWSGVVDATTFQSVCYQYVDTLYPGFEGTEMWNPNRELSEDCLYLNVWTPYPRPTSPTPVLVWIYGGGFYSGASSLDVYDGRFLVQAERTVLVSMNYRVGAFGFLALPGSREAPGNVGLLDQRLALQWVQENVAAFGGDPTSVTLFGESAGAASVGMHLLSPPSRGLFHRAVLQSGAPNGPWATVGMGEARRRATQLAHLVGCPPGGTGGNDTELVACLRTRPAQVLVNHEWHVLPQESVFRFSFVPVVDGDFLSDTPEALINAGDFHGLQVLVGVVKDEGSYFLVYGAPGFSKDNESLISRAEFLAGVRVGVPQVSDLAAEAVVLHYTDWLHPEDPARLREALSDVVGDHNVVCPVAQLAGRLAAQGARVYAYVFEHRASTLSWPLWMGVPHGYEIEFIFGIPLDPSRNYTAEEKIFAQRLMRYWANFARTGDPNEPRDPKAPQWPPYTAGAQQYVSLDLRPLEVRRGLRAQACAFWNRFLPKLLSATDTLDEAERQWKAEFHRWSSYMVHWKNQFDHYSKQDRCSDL
In short: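 Recombinant human AChE (50 mU/mL in the enzyme mix) and human liver microsomes (0.25 mg/mL final) were preincubated with compound and NADPH (0.25 mg/mL final) for 30 min at 37 C. Acetylthiocholine/DTNB was then added; thiocholine was read colorimetrically after 10 min at room temperature.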

Compound	Potency	activity change, negative = inhibition
Cc1ccc(C(=O)O)cc1	inactive	–
Cl[Si](Cl)(c1ccccc1)c1ccccc1	inactive	–
Cc1ccc(-c2cc(C(F)(F)F)nn2-c2ccc(S(N)(=O)=O)cc2)cc1	inactive	–
C[C@H]1C[C@H]2[C@@H]3CCC4=CC(=O)C=C[C@]4(C)[C@@]3(F)[C@@H](O)C[C@]2(C)[C@@]1(O)C(=O)COP(=O)(O)O	inactive	–
O=C(c1ccccc1O)c1ccccc1O	inactive	–
N[C@H]1CN(c2c(F)cc3c(=O)c(C(=O)O)cn(C4C[C@H]4F)c3c2Cl)CC12CC2 (stereo not given in full)	inactive	–
CCCCCCCCCCCCCCCCCC(=O)OCC(CC)CCCC (stereo not given)	inactive	–
Cc1oc(-c2ccccc2)nc1CCOc1cccc2c1ccn2CCC(=O)O	inactive	–
CO[C@@]1(NC(=O)CSC[C@@H](N)C(=O)O)C(=O)N2C(C(=O)O)=C(CSc3nnnn3C)CS[C@@H]21	inactive	–
Cc1cc(C(C)(C)C)c(O)c(C)c1CC1=NCCN1	inactive	–
Cc1ccc(C=O)cc1	inactive	–
CN(C)CCC(c1ccccc1)c1ccccn1 (stereo not given)	inactive	–
O=c1c(O)c(O)c1=O	inactive	–
CCC(=O)O[C@@H]1C[C@H]2CC[C@]1(C)C2(C)C	inactive	–
CC(CC(C#N)(c1ccccc1)C(C)C)N(C)C (stereo not given)	inactive	–
CC(=O)O[C@H](CC(=O)[O-])C[N+](C)(C)C	inactive	–
O=c1[nH]c(=O)c2cn[nH]c2[nH]1	inactive	–
CCCCOCCOCCO	inactive	–
Cn1cc(S(C)=O)c(=O)c2ccc(F)cc21 (stereo not given)	inactive	–
CN(C)CCCOC1(Cc2ccccc2)CCCCCC1	inactive	–

Compound	Potency	activity change, negative = inhibition
O=c1oc2c(O)c(O)cc3c(=O)oc4c(O)c(O)cc1c4c23	–	-1.34% [at 23.6 µM] (inactive)
CC(=O)N/N=C/c1ccc([N+](=O)[O-])o1	inactive	–
CN1CCC(OC(c2ccccc2)c2ccccc2)CC1	inactive	–
Nc1ccc([N+](=O)[O-])c(C(F)(F)F)c1	inactive	–
CC1CC(C)C(=O)C1=O (stereo not given)	inactive	–
OCCN(CCO)c1cccc(Cl)c1	inactive	–
Nc1ccc(O)c([N+](=O)[O-])c1	inactive	–
O=C(O)c1cccc(C[C@@H]2COc3ccc(OCc4nc5cc(F)ccc5s4)cc3[C@@H]2O)c1	inactive	–
O=C(O)c1ccc(O)cc1	inactive	–
Cc1cn([C@H]2C[C@H](F)[C@@H](CO)O2)c(=O)[nH]c1=O	inactive	–
O=C1c2ccccc2C(=O)N1CCl	inactive	–
NC(=O)N1c2ccccc2C=Cc2ccccc21	inactive	–
CCC(C)(C)C	inactive	–
Fc1ccccc1-c1ccccc1	inactive	–
CCOB(OCC)OCC	inactive	–
C=COCC1CCC(CO)CC1 (stereo not given)	inactive	–
CN(C)c1ccc(Cc2ccc(N(C)C)cc2)cc1	inactive	–
Cc1oc(C)c(C(=O)Nc2ccccc2)c1C	inactive	–
CC(C(=O)O)c1cccc(Oc2ccccc2)c1 (stereo not given)	inactive	–
O=C1CCCCCN1SSN1CCCCCC1=O	inactive	–
